# Bioassay records: PubChem, The Scripps Research Institute Molecular Screening Center
# CHRM1 agonist – human M1 muscarinic receptor agonism; AID 588814; CHO-K1 hM1, Fluo-8 calcium fluorescence, agonist mode; 0% DMSO, 100% acetylcholine EC100; actives 0.33% (n = 360,000); P11229; activation, % at 3 µM;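 active = activation above the run's mean compound activation plus 3 SD, cut at about 16% in these data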;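 note: peak over basal fluorescence ratio within a 140 s kinetic read after compound addition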
# Target sequence (P11229 whole entry, looked up): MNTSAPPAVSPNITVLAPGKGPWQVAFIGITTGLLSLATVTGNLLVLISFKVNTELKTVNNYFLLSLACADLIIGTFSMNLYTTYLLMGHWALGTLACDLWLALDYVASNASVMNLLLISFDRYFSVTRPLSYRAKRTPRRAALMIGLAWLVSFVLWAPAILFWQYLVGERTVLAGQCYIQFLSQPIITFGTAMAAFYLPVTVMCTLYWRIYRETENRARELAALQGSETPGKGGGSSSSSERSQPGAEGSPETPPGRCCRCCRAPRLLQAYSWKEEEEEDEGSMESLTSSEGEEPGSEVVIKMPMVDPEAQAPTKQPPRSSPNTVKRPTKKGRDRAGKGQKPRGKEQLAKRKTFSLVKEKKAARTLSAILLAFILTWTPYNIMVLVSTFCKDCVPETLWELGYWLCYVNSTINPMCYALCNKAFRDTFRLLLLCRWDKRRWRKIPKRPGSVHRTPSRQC
# CHO-K1 Ca ag – M1 agonist counterscreen hit in parental CHO-K1 cells; Fluo-8 calcium fluorescence; scaled to maximal ATP response, vehicle zero; activation, % at 3 µM; actives 0.48% (n = 360,000); AID 602248; in the data active = activation above about 15%;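 note: untransfected CHO-K1 host cells lacking M1 receptor as counterscreen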
# CHO-K1 Ca PAM – counter-screen for M1 PAMs: effect in parental CHO-K1 cells; ATP EC20, Fluo-8 calcium fluorescence; 0% at ATP EC20, 100% at ATP max; activation, % at 3 µM; actives 0.02% (n = 360,000); AID 602247;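 active = activation above the run cutoff, the mean activation of all test compounds plus 3 SD, cut at about 40% in these data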;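 note: peak over basal fluorescence ratio in a 140 s read after ATP addition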
# M1 PAM – potentiates human M1 receptor response to acetylcholine. P11229. activation, % at 3 µM. actives 0.088% (n = 360,000). CHO-K1 hM1, Fluo-8 calcium fluorescence, ACh EC20; 0% = ACh EC20, 100% = maximal ACh; in the data active = activation above about 19%, passing the limit was not always enough
# CHO-K1 Ca antag – M1 antagonist counterscreen hit in parental CHO-K1 cells; actives 0.6% (n = 360,000); inhibition, % at 3 µM; ATP-induced calcium, Fluo-8 fluorescence;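 active = inhibition above a per-plate cutoff, the plate's mean sample inhibition plus 3 SD, cut at about 24% in these data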;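 note: 0% = DMSO plus EC80 ATP and 100% = DMSO alone without ATP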
# CHRM1 antagonist – blocks human M1 muscarinic receptor. P11229. CHO-K1 hM1, Fluo-8 calcium fluorescence, ACh EC80 antagonist. inhibition, % at 3 µM. actives 1.3% (n = 360,000). AID 588852;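 active = percent inhibition above its own plate's cutoff, namely the mean of that plate's compound wells plus 3 SD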;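 note: peak over basal fluorescence ratio during 140 s after agonist addition; 0% = ACh EC80 plus DMSO and 100% = DMSO alone without agonist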
# * hit, by the source's call; ! = not active in a repeat. Hits are enriched below; roughly 2.4% of the tested compounds scored in any of these assays.
SMILES,CHRM1 agonist,CHO-K1 Ca ag,CHO-K1 Ca PAM,M1 PAM,CHO-K1 Ca antag,CHRM1 antagonist
Cc1ccc(S(=O)(=O)N2[C@@H](c3cccc(Cl)c3)C(C(=O)OC(C)(C)C)=CC[C@H]2c2ccc(C(C)C)cc2)cc1,-0.6,0.3,-5.1,-7.6,13.9,19.9
Cc1ccc(NC(=O)CSCC(=O)NC2(C)CCS(=O)(=O)C2)cc1 (stereo not given),-2.1,-0.1,8.5,1.1,-5.5,0.4
CC(C)c1ccc(S(=O)(=O)N2CCN(C(=O)c3cc([N+](=O)[O-])ccc3N3CCOCC3)CC2)cc1,-4.3,0.2,7.7,7.6,-8.8,-21.9
Cc1nc(N)c2c(Cc3cccc4ccccc34)nn(C(C)(C)C)c2n1,-0.9,0.8,17.2,5.3,-12.1,-7.6
Cc1ccc(C2C(C#N)=C(N)SC(N)=C2C#N)cc1,8.4,7.6,2.0,-1.5,3.9,10.0
CCOc1ccccc1N1CCN(C2=C(NS(=O)(=O)c3cccs3)C(=O)c3ccccc3C2=O)CC1,-6.3,0.5,12.4,-23.1,3.8,59.7*
Cn1c(=O)c2c(nc(NCc3ccco3)n2C)n(C)c1=O,-6.4,0.3,-2.9,3.2,6.2,-8.9
CCOc1ccccc1C1C(C(N)=O)=C(C)Nc2nc(CCCO)nn21 (stereo not given),2.7,-0.4,-8.6,5.1,26.7*,-4.2
Cc1c(Cl)ccc2c1NC(=O)[C@]21N[C@@H](Cc2ccccc2)[C@H]2C(=O)N(c3ccc(F)cc3)C(=O)[C@H]21,17.2*,8.2,15.8,1.1,-12.7,11.5
Cc1ccc(S(=O)(=O)NC(CC(C)C)C(=O)Oc2ccc3c4c(c(=O)oc3c2)CCC4)cc1 (stereo not given),-4.5,3.4,-12.4,-19.1,24.9*,42.9*
CCC(C)N1C(=O)C2C(C(=O)Nc3cccc(OC)c3)C3C=CC2(O3)C1C(=O)NC1CCCCC1C (stereo not given),-1.0,-0.7,-4.4,7.5,27.6*,-4.0
COc1cc(OC)cc(C(=O)Nc2ccn(C)n2)c1,0.5,0.8,2.9,13.1,-8.2,-6.8
COC(=O)c1ccc(C(=O)N=c2sccn2C)cc1,-1.3,0.5,6.7,11.4,-21.6,-10.4
Cc1nc2ccccc2n1Cc1ccc(Br)cc1,0.4,11.2,-17.1,-11.4,30.6*,36.8
C=CCN1C(=O)c2cccc3c(N4CCCCC4)ccc(c23)C1=O,7.4,10.8,1.8,-4.6,10.6,6.3
COc1cc(C(=O)NC(CCSC)C(=O)OCc2cc([N+](=O)[O-])cc3c2OCOC3)cc(OC)c1OC (stereo not given),-1.7,3.9,10.5,-8.0,-5.9,25.9*
CC1CCCCC12NC(=O)N(CC(=O)NCc1cccs1)C2=O (stereo not given),-4.7,1.8,-4.7,0.6,25.1*,-4.8
Nc1c(S(=O)(=O)c2ccccc2)c2nc3ccccc3nc2n1/N=C/c1ccco1,-2.0,0.4,-5.8,-8.9,26.4*,15.7
COc1cc(C2CC(=O)C3=C(C2)Nc2ncnn2C3c2cccs2)cc(OC)c1OC (stereo not given),1.3,0.4,13.9,21.4,-9.7,-14.5
COCCCN(C(=O)Cc1ccc(S(=O)(=O)N2CCOCC2)s1)c1c(N)n(Cc2ccccc2)c(=O)[nH]c1=O,-2.8,0.3,-4.4,-1.1,-1.9,7.5
CC(OC(=O)[C@@H](NC(=O)OCc1ccccc1)C(C)C)C(=O)Nc1ccc(N2CCOCC2)cc1 (stereo not given in full),5.1,9.5,-5.3,-6.8,-7.2,2.0
COc1cccc(C(=O)NCCNC(=O)c2ccco2)c1,-1.4,1.3,6.3,10.5,-14.0,-10.4
CC(=O)c1c(C)[nH]c(C(=O)OCC(=O)Nc2cc(Cl)ccc2[N+](=O)[O-])c1C,9.3,12.2,-3.2,-19.9,17.0,24.9*
CN1CCN(c2ccncc2S(=O)(=O)N2CCCCC2)CC1,-5.4,1.5,11.2,-11.8,-6.2,26.6*
COCCCN1C(=O)C(CC(=O)NCCCCc2ccccc2)CC(C(=O)N(C(C)C)C(C)C)=C1C (stereo not given),-6.2,-0.5,11.8,3.4,-12.8,-14.8
SMILES,CHRM1 agonist,CHO-K1 Ca ag,CHO-K1 Ca PAM,M1 PAM,CHO-K1 Ca antag,CHRM1 antagonist
COc1ccc(-n2c(SC)nc3sc4c(c3c2=O)CCN(C)C4)cc1,-5.7,-0.1,4.7,-1.7,0.0,70.5*
CC(C)C(=O)Nc1ccc2c(c1)nc(CCN1CCCCC1)n2C,-10.7,1.1,6.7,6.1,0.8,-7.6
COc1ccccc1NC(=O)CN1CCN(C2c3ccccc3-c3ccccc32)CC1,6.1,4.2,48.0*,-0.3,-27.8,3.5
Cc1cccc(C(=O)NC(=S)N2CCN(C(=S)NC(=O)c3cccc(C)c3)CC2)c1,-5.9,1.0,26.6,2.6,-8.5,-9.9
C[C@H]1CN([C@@H](C)CO)C(=O)c2cccc(NC(=O)Nc3ccc(C(F)(F)F)cc3)c2O[C@H]1CN(C)C,6.0,-0.3,2.9,26.5*,1.5,-12.9
CCCc1cc(=O)oc2c(CN3CCCC3)c(O)c(Cl)cc12,-1.5,-0.4,-8.6,1.4,28.8*,-1.5
COC(=O)C(NC(=O)c1ccccc1C)(Nc1ncc(S(=O)(=O)c2ccc([N+](=O)[O-])cc2)s1)C(F)(F)F (stereo not given),17.4*,7.4,15.9,4.3,4.4,1.8
CC(C)CCNC(=O)CN(CC1CCCO1)C(=O)CCC(=O)Nc1nccs1 (stereo not given),0.8,0.0,21.0,20.0*,-11.8,-44.2
CCOC(=O)CSc1nnc2cc(C)c3ccccc3n12,-4.0,0.0,8.1,18.8*,-2.8,-13.2
Cc1ccc(CN(C)C(=O)c2ccc(S(=O)(=O)N(C)c3ccccc3)cc2)o1,-0.7,1.6,-21.5,-16.9,13.8,39.5*
COc1ccc(Cc2nc3ccccc3[nH]2)cc1OC,-6.4,0.3,-2.9,1.5,46.5*,4.9
COC(=O)c1c(NC(=O)c2cccc([N+](=O)[O-])c2)sc(C(N)=O)c1C,-4.2,-0.7,-9.6,-6.3,28.6*,9.0
CN(CC(=O)N/N=C/c1ccc(F)cc1)S(=O)(=O)c1ccccc1,-2.6,0.4,9.1,2.9,-8.8,-1.4
O=C(CCc1nc2ccccc2c(=O)[nH]1)Nc1nnc(SCc2ccccc2F)s1,-8.4,1.1,2.2,-26.8,-5.2,48.6*
Cc1nnc(OCc2nc3ccccc3n2C)c2ccccc12,-0.5,0.8,-9.2,4.3,25.1*,-15.8
O=C(CCl)NN=C(c1ccccc1)c1ccccc1,-6.8,2.9,-7.4,-5.0,-4.2,2.7
COc1cc(C(C)=O)ccc1OC(=O)c1cc2cccc(OC)c2oc1=O,-2.2,0.1,7.0,3.3,-12.2,-2.4
COc1cc(/C=N\NC(=O)c2ccc(-c3ccccc3)cc2)cc(Br)c1O,-3.1,0.2,-1.5,10.0,-1.3,-6.6
C=CCn1c(SC)nnc1-c1ccc2ncccc2c1,2.2,16.9*,14.5,7.0,1.8,-6.7
